Molecules are shown by their SMILES. Counter-ions that a name gives are not always drawn.

The source of these data is the supplement of paper PMC7184167.

This experiment deals with replication-induced senescent mouse newborn dermal fibroblasts (NBF). In words: relative cell viability of senescent cells (fraction); higher = less killing of senescent cells. Particulars: 1 µM; 3 days. The procedure: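 Replication-induced senescent newborn mouse skin fibroblasts (NBFs) in 24-well plates were treated with a Selleck FDA-approved drug library at 1 µM for 3 days.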
For the compound `COc1cc(Nc2ncc3c(n2)-c2ccc(Cl)cc2C(c2c(F)cccc2OC)=NC3)ccc1C(=O)O` [Alisertib (MLN8237)], the relative cell viability came to 0.0819.

In turn, `C#Cc1cccc(Nc2ncnc3cc(OC)c(OCCCCCCC(=O)NO)cc23)c1` registered a relative cell viability of 1.02. Compound `COCC[n+]1c2c(n(Cc3cnccn3)c1C)C(=O)c1ccccc1C2=O` [YM155 (Sepantronium Bromide)] had a relative cell viability of 0.187.

Compound `C[C@H](Cn1cnc2c(N)ncnc21)OCP(=O)(O)O` [Tenofovir] displayed a relative cell viability of 0.893. Take `Clc1ccc(CCC(Cn2ccnc2)Sc2c(Cl)cccc2Cl)cc1` (stereo not given) [Butoconazole nitrate]: the relative cell viability was determined as 1.14. For `O=C(O)c1ccc(-n2nc(-c3ccccc3O)nc2-c2ccccc2O)cc1` [Deferasirox], the relative cell viability is 1.07. `Cn1cnc([N+](=O)[O-])c1Sc1ncnc2[nH]cnc12` [Azathioprine] displayed a relative cell viability of 0.986. `CC(C)NCC(O)COc1ccc(COCCOC(C)C)cc1` (stereo not given) [Bisoprolol fumarate]: the relative cell viability came out at 0.929. `CN(C)CCC(c1ccc(Cl)cc1)c1ccccn1` (stereo not given) [Chlorpheniramine Maleate]: the relative cell viability was 0.208. The figure for `NC(=O)c1ncn([C@@H]2O[C@H](CO)[C@@H](O)[C@H]2O)c1N` [AICAR (Acadesine)] is 1.02; for `Cc1ccc(Nc2nccc(N(C)c3ccc4c(C)n(C)nc4c3)n2)cc1S(N)(=O)=O` it is 1.05; for `c1ccc2c(CC3=NCCN3)cccc2c1` [Naphazoline HCl] it is 0.868. To `CCOc1cc2ncc(C#N)c(Nc3ccc(F)c(Cl)c3)c2cc1NC(=O)/C=C/CN(C)C` [Pelitinib (EKB-569)] belongs 1.01.

On to `COc1cc2c(Oc3ccc(NC(=O)C4(C(=O)Nc5ccc(F)cc5)CC4)cc3F)ccnc2cc1OCCCN1CCOCC1`, for which the relative cell viability stood at 0.757. `OC(CNCC(O)C1CCc2cc(F)ccc2O1)C1CCc2cc(F)ccc2O1` (stereo not given) [Nebivolol] displayed a relative cell viability of 0.256.

`C[C@H]1C[C@H]2[C@@H]3CCC4=CC(=O)C=C[C@]4(C)[C@H]3C(=O)C[C@]2(C)[C@@]1(O)C(=O)CO` [Meprednisone] returned a relative cell viability of 1.09. As to `Nc1nc(Cl)nc2c1ncn2[C@H]1C[C@H](O)[C@@H](CO)O1` [Cladribine], the relative cell viability came to 0.924. As for `COc1ccccc1OCC(O)CN1CCN(CC(=O)Nc2c(C)cccc2C)CC1` (stereo not given) [Ranolazine 2HCl], the relative cell viability is 0.773. To `[I-].[K+]` [Potassium Iodide] belongs 0.937; to `COc1cc(/C=C/C(=O)CC(=O)/C=C/c2ccc(O)c(OC)c2)ccc1O` [Curcumin], 0.768. Regarding `CCOC(=O)c1ccc(C#Cc2ccc3c(c2)C(C)(C)CCS3)nc1` [Tazarotene], the relative cell viability turned out to be 1.23. On to `C[C@]12C=CC(=O)N[C@@H]1CC[C@@H]1[C@@H]2CC[C@]2(C)[C@@H](C(=O)Nc3cc(C(F)(F)F)ccc3C(F)(F)F)CC[C@@H]12` [Dutasteride], for which the relative cell viability came to 0.986. Consider `Cc1ccc(C(=O)Nc2ccc(CN3CCN(C)CC3)c(C(F)(F)F)c2)cc1C#Cc1cnc2cccnn12`, for which the relative cell viability was 0.964. Take `Nc1nc(F)nc2c1ncn2[C@@H]1O[C@H](CO)[C@@H](O)[C@@H]1O` [Fludarabine]: the relative cell viability was found to be 0.0671. The compound `CCN(CC)CCNC(=O)c1c(C)[nH]c(/C=C2\C(=O)Nc3ccc(F)cc32)c1C` [Sunitinib Malate] returned a relative cell viability of 1.1.

Take `O=C(O)C[C@H](O)C[C@H](O)/C=C/c1c(C2CC2)nc2ccccc2c1-c1ccc(F)cc1` [Pitavastatin Calcium]: the relative cell viability amounted to 1.08. The compound `Cn1cc(CNCC2CCN(c3ncc(C(=O)NO)cn3)CC2)c2ccccc21` yielded a relative cell viability of 0.757. Take `CC(C)(C)c1cc(C(C)(C)C)c(NC(=O)c2c[nH]c3ccccc3c2=O)cc1O` [Ivacaftor (VX-770)]: the relative cell viability was 0.533. `N#C[C@@H]1C[C@@H]2C[C@@H]2N1C(=O)[C@@H](N)C12CC3CC(CC(O)(C3)C1)C2` [Saxagliptin]: the relative cell viability worked out at 0.999. As to `C[C@@H](O[C@H]1OCCN(Cc2n[nH]c(=O)[nH]2)[C@H]1c1ccc(F)cc1)c1cc(C(F)(F)F)cc(C(F)(F)F)c1` [Aprepitant], the relative cell viability is 1.08.

Compound `CCc1c2c(nc3ccc(OC(=O)N4CCC(N5CCCCC5)CC4)cc13)-c1cc3c(c(=O)n1C2)COC(=O)[C@]3(O)CC` [Irinotecan] yielded a relative cell viability of 0.893. For `CCCCCCCCCCC[C@@H](C[C@@H]1OC(=O)[C@H]1CCCCCC)OC(=O)[C@H](CC(C)C)NC=O` [Orlistat], the relative cell viability was 0.998. Compound `Cc1cnc(NC(=O)C2=C(O)c3ccccc3S(=O)(=O)N2C)s1` [Meloxicam] gave a relative cell viability of 1.17. To `NS(=O)(=O)c1cc2c(cc1Cl)NC(C(Cl)Cl)NS2(=O)=O` (stereo not given) [Trichlormethiazide] belongs 0.981; to `NS(=O)(=O)Cc1noc2ccccc12` [Zonisamide], 1.11. In the case of `COc1cc2nccc(Oc3ccc(NC(=O)C4(C(=O)Nc5ccc(F)cc5)CC4)cc3)c2cc1OC`, the relative cell viability amounted to 0.453. Regarding `C[C@]12CCC(=O)C=C1CC[C@@H]1[C@@H]2[C@@H](O)C[C@@]2(C)[C@H]1CC[C@]2(O)C(=O)CO` [Hydrocortisone], the relative cell viability was determined as 0.786. `CC(C(=O)O)c1ccc(C(=O)c2cccs2)cc1` (stereo not given) [Suprofen] registered a relative cell viability of 0.929. `CN(C)C/C=C/C(=O)Nc1cc2c(Nc3ccc(F)c(Cl)c3)ncnc2cc1O[C@H]1CCOC1` [Afatinib (BIBW2992)] returned a relative cell viability of 0.539. The figure for `C[C@H]1C[C@@H]2[C@H]([C@@H](O)C[C@@]3(C)[C@H]2CC[C@]3(O)C(=O)CO)[C@@]2(C)C=CC(=O)C=C12` [Methylprednisolone] is 1.09.
